# Screening results from PubChem BioAssay.
# Only a selection was taken, and hits are over-represented in it overall.
# Pf Dd2 inh = blocks in vitro growth of P. falciparum Dd2 | P. falciparum Dd2 growth, SYBR Green, 72 h | Potency, µM (top dose mostly 28.9 µM), actives largely listed as inhibitors | 120,000 compounds, 4.3% hits | AID 1347417; active = well fitted inhibition curve with a large enough effect; note: nearly all actives have a fitted effect of over 65% in size
#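 Infected erythrocytes (Dd2, 0.3% parasitemia, 2.5% hematocrit final) are added to compound in RPMI-1640/Albumax II medium, grown 72 h at 37C in low oxygen, then lysed with saponin/Triton-X containing SYBR Green and read by fluorescence.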
# Hits are given with their value; . = inactive; [ ] = dose if it differs, or a comment.
SMILES,Pf Dd2 inh
CS(=O)(=O)c1ccc(CN2CCN3C(=O)N(Cc4ccccc4)C[C@H]3C2)cc1,.
O=C(NCC1Cn2cccc2C(=O)N1Cc1ccccc1)NC1CCCC1 (configuration not stated),.
Cn1c(CCNC(=O)C2Cn3cccc3C(=O)N2)nc2ccccc21 (configuration not stated),.
COc1ccc(C2Cn3nnc(C(=O)N4CCN(C(=O)c5ccccc5F)CC4)c3CO2)cc1 (configuration not stated),.
COc1ccc(-c2ccc(NS(=O)(=O)c3cccc(C)c3)cc2)nn1,.
NC(=O)Cc1c[nH]c2ncc(-c3ccc(F)cc3)cc12,.
Cc1cc(-c2nc3ncccc3o2)ccc1NC(=O)COc1ccccc1C,.
COc1cc(NC(=O)CSc2nc3ccccc3nc2Cc2ccccc2OC)cc(OC)c1,.
CC1=C[C@@H](CN2CCC(C(N)=O)CC2)[C@H](C(C)C)C[C@H]1Cc1nnc(-c2ccncc2)o1,.
CN(C)c1cccc(Oc2nnnn2[C@H]2CO[C@H]3[C@@H]2OC[C@@H]3NC(=O)c2cncnc2)c1,.
COCCNC(=O)c1ccc2c(c1)N(C)C(CC(=O)NC(C)C)CO2 (configuration not stated),.
COc1ccc(CNC(=O)CN2C(=O)NC3(CCCCC3)C2=O)cc1,.
COCCc1noc([C@@H]2CC(F)(F)CN2C(=O)Cc2ccncc2)n1,.
O=C(NC[C@H]1OC[C@@H](NCc2ccccc2O)[C@@H]1O)Nc1ccccc1,.
COCCNC(=O)[C@@H]1C[C@H](Oc2ccccc2)CN1C(=O)c1cc2ccccc2[nH]1,.
CC(=O)Nc1cccc(-c2ccnc(-c3nnc(C)n3CCc3ccccc3)c2)c1,7.94µM
COc1ccc(C2Cn3nnc(C(=O)Nc4cc(C)ccc4F)c3CO2)cc1 (configuration not stated),11µM
Cc1ccc2c(=O)c(C(=O)c3cccc(Cl)c3)cn(CC(=O)NCc3ccc(F)cc3)c2n1,.
COc1ccc(-c2nc3cc(C)ccc3cc2CN2CCN(C)C(=O)C2)cc1OC,7.94µM
Cc1ccc(Nc2ccc3c(n2)CN(C)C(=O)CO3)c(C)c1,.
CCN1c2cc(C(=O)NCc3ccncc3)ccc2C(=O)N2CCCCC21 (configuration not stated),.
O=C(NCc1nc2c(s1)CCCC2)C1NCCc2[nH]cnc21 (configuration not stated),.
O=C(c1ccccc1F)N1CCC(N2CC3CCCN3C2=O)CC1 (configuration not stated),.
COc1ccc(-c2cc3nc(C)c(CCC(=O)N4CCN(c5ccccc5)CC4)c(C)n3n2)c(OC)c1,.
Cc1cccc(C)c1NC(=O)C1CCCN1S(=O)(=O)c1cccc2nsnc12 (configuration not stated),.
SMILES,Pf Dd2 inh
COc1ccccc1C(=O)N1CCC(CC(=O)NC2CC2)C1 (configuration not stated),.
Cc1ccc(NC(=O)c2ncoc2-c2ccco2)cc1Cl,.
COc1ccc(CC(=O)N2CCC(n3cnnc3C3CC3)CC2)cc1Cl,.
Cc1cnc(CCNC(=O)c2n[nH]c(=O)c3ccccc23)n1C1CCCCC1,7.94µM
O=C(Nc1ccccc1)N1CCc2c(c3ccccc3n2CC2CC2)C1,.
Cc1ccn2c(=O)c(C(=O)NCc3ccccc3Cl)c(O)nc2c1,.
Cc1nccn1CCNC(=O)CCC[C@H]1NC[C@@H]2C[C@H]1CN(Cc1ccccc1)C2,3.5µM
O=C(NC1CCCC1)N1CC(Oc2cccc(-c3nc(-c4ccccc4)no3)c2)C1,.[5.79 µM]
Cc1ccc(-n2c(SCC(=O)NCc3ccc(F)cc3)nc3c([nH]c4ccccc43)c2=O)cc1,.
O=C(c1ccc(CN2C(=O)NC3(CCS(=O)(=O)CC3)C2=O)cc1)N1CCOCC1,.
Cn1nc(-c2ccccc2F)c2cc(C(=O)NCc3cccc(Cl)c3)sc21,.
COc1ccc(CN[C@@H]2CCC[C@@H](C(=O)N3CCN(C)CC3)CC(=O)N(C)C2)cc1,.
OCc1ccc(CN[C@H]2[C@H](O)[C@@H](N3CCC(Cc4ccccc4)CC3)[C@@H]3OC[C@H]2O3)o1,.
O[C@@H]1C[C@@H](c2nc(Cc3ccccc3)no2)N(Cc2cc3ccccc3o2)C1,14µM
COc1ccc(CNC(=O)C[C@@H]2C[C@H]3O[C@H](CNC4CCCC4)[C@@H](O)[C@H]3O2)cc1,.
CN1CCCC2(C1)CN(C)c1ccc(C(=O)NCc3cccs3)cc12 (configuration not stated),.
O=C(NC1CCN(c2cc(-c3ccc(F)cc3)[nH]n2)C1)c1ccc2[nH]ccc2c1 (configuration not stated),5.01µM
Cn1cc(C(=O)NCC2CN(C(=O)Cc3cccc(Oc4ccccc4)c3)CC23CN(c2ccccc2)C3)cn1 (configuration not stated),.
CCOc1cc(C2c3c(oc4ccccc4c3=O)C(=O)N2c2ccccn2)ccc1O (configuration not stated),.
CNC(=O)[C@@H](c1ccccc1F)N1CCC[C@H]1C(=O)NCC(C)C,.
COc1ccc(CNC(=O)C[C@@H]2O[C@H](Cn3cc(CN(C)Cc4ccccc4)nn3)[C@@H](O)[C@H]2O)cc1,.
CCc1ccc(S(=O)(=O)N2CCC(n3cnnc3CCOC)CC2)cc1,.
Cc1ccc(C)c(CN2CCn3nnc(-c4nc(-c5ccsc5)no4)c3C2=O)c1,.
COc1ccccc1CNC(=O)c1ccc(CSc2nc3ccncc3n2Cc2cccc(F)c2)cc1,3.55µM
c1ccc(Cn2cc(Cn3ccnc3-c3cc4n(n3)CCNC4)cn2)cc1,.
SMILES,Pf Dd2 inh
COC(=O)C1=C(C)N(Cc2ccccc2F)C(=O)CC1c1ccc(F)cc1F (configuration not stated),.
COCCOCC1(CNCC2CC2)C[C@@H](O)[C@@H](O)C1 (some centres not stated),.
COc1cccc(-c2cn3c(n2)sc2cc(C(=O)NC4CCCCC4)ccc23)c1,.
COCCNc1ccc(-c2nc(-c3ccco3)no2)cc1[N+](=O)[O-],.
Cc1oc2ccc(O)c(CN3CCCC(C)C3)c2c1C(=O)Nc1ccccc1 (configuration not stated),0.891µM
O=S(=O)(c1cccs1)N1CC(c2noc(C3CCCN3CC3CC3)n2)C1 (configuration not stated),2.8µM
CC(=O)c1cccc(-n2c(=O)c3c4c(sc3n(Cc3cccc(C)c3)c2=O)CN(C(C)=O)CC4)c1,.
COCc1noc(CCNC(=O)C2CCN(C(=O)C3CC3)CC2)n1,.
CCCCn1c(NCc2ccc(OC)cc2O)nc2ccccc21,7.9µM
COc1ccc(C[C@H](NC(=O)C2=C[C@@H](NC(=O)Nc3ccc(OC(F)(F)F)cc3)[C@@H](O)[C@H](O)C2)C(N)=O)cc1,.
COc1cccc([C@@H]2CN(C(=O)Cc3ccc(F)cc3)C[C@H]2C(=O)O)c1OC,.
O=C(NCc1nc(-c2ccncc2)n[nH]1)C1CCCN(C2CCCC2)C1 (configuration not stated),.
Cc1cn2nc(C(=O)NCc3cccc(Cl)c3)cc2c(N2CCCC2)n1,.
O=C(NC1CCc2n[nH]c(=O)n2CC1)c1ccc(Br)o1 (configuration not stated),.
CCn1cc2nc(SCc3cccc(C)c3)n(CCc3ccccc3)c(=O)c2n1,.
COc1cccc(CC(=O)NCc2nnc3cc(-c4nc(C5CC5)no4)ccn23)c1,6.3µM
Cc1noc(C)c1-c1cc(-c2cccc(N3CCOCC3)c2)cn2cncc12,6.31µM
CCOc1ccc(S(=O)(=O)c2cn(CC)c3ccc(F)cc3c2=O)cc1,.
